Shown is part of a subset that was picked to be rich in hits.
KDM5B inhibitor – Primary screen for KDM5B Histone Demethylases FDH-coupled qHTS | Lysine-specific demethylase 5B (Homo sapiens), Q9UGL1 | KDM5B demethylase, FDH-coupled NADH fluorescence (FDH is formaldehyde dehydrogenase) | Potency, µM (highest dose often 57.7 µM), actives largely listed as inhibitors | 220,000 tested, 2.6% active; active = well fitted inhibition curve with a large enough effect; note: nearly all actives have a fitted effect of over 70% in size
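KDM5BΔAP (200 nM final) in 50 mM HEPES pH 7.5, 0.01% Tween-20 was preincubated 10 min at RT with compound over a concentration range. Substrate mix (H3K4me3 12.5 µM, α-KG 25 µM, Fe²⁺, ascorbate, NAD⁺, FDH) was added, and NADH fluorescence change over 30 min gave dose-response curves.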
A number is an active result; n = inactive.

SMILES | KDM5B inhibitor
CN(CC[C@H]1CN(C(=O)c2cccs2)CC[C@H]1CC(=O)O)c1ccccc1 | n
CCS(=O)(=O)Nc1ccc(C)n(CC(=O)N2CCCCCC2)c1=O | n
C=CCn1c(NCCOC)nc2c1c(=O)n(C)c(=O)n2C | n
O=C(c1cc(F)ccc1F)N1CCC(Oc2ncccc2C(=O)N2CCCCC2)C1 (stereo not given) | n
COc1ccccc1CNC(=O)c1ccc(N2CC3CC(C2)[C@H]2CCCC(=O)N2C3)nc1 (stereo not given in full) | n
COc1ccc(/C=C/C(=O)c2ccc(C#N)cc2)cc1Br | n
O=C(NCC1CC1)c1cc(C2CC2)nc2onc(C3CCCN3)c12 (stereo not given) | 89µM
CC(CNC(=O)c1[nH]c2ccccc2c1Cl)c1ccccc1 (stereo not given) | n
Cc1ccc(OCc2nc(C#N)c(NCCCN3CCOCC3)o2)cc1 | n
COc1ccc(-c2nc(C3CC(=O)N(c4ccc(C)cc4)C3)no2)c(OC)c1 (stereo not given) | 25µM
CC(=O)Nc1ccc(S(=O)(=O)N2C[C@@H]3C[C@H](C2)c2ccc(-c4ccccc4C)c(=O)n2C3)cc1 | 25µM
Cc1oc2c(c1C(=O)N(C)C)CN(C(=O)c1ccnn1C)CC2 | n
CN(C)S(=O)(=O)N1CCC(Nc2cccnc2)C1 (stereo not given) | 8.9µM
O=C(NCC1CC1)c1cc(C2CC2)nc2onc(C3CCCNC3)c12 (stereo not given) | 89µM
Cc1cccc(N=C2NN=C(c3c[nH]c(C(=O)N4CCCC4)c3)CS2)c1C | n
Cc1noc(-c2cccc(F)c2)c1C(=O)NCCCCc1ccccc1 | n
CC(C)NC(=O)N1CNC(=O)C12CCN(C(=O)Cc1ccc(O)cc1)CC2 | n
CCOC(=O)c1c(NC(=O)CC)sc2c1CCCC2=O | n
O=C(c1ccccc1)N1CCN(Cc2cccc3cccnc23)CC1 | n
O=C(NCc1nnc2n1C(C(=O)NCc1ccc(F)cc1)CC2)c1ccc(Cl)cc1Cl (stereo not given) | n
COc1cccc(-c2cn3c(n2)N(C(=O)Cn2ccnc2C)CCC3)c1 | n
O=C(C1COc2ccccc2O1)N1CCc2onc(-c3cccc(F)c3)c2C1 (stereo not given) | n
Cc1ccc(C(=O)Cn2c(Br)nc3c2c(=O)n(C)c(=O)n3C)cc1 | n
COc1ccc(-n2c(=O)c3c4c(sc3n(C)c2=O)CN(C(C)=O)CC4)cc1 | n
Cc1ccc(NC(=O)Nc2ccc(C)n(CC(=O)NC3CCCCC3)c2=O)cc1 | n
SMILES | KDM5B inhibitor
Cc1cc2oc(=O)cc(CN(C)Cc3cccs3)c2cc1Cl | n
CC(CCc1ccccc1)NC(=O)C1(C#N)CCCC1 (stereo not given) | n
CCc1c(C)cc(C(=O)N[C@H]2CCOC[C@H]2C2CCOCC2)c(=O)n1C | 25µM
NC(=S)N/N=C/c1ccc([N+](=O)[O-])s1 | n
Cc1ccc(-c2ccc3nnc(CNC(=O)c4ccc(F)cc4)n3n2)cc1 | 25µM
COCCOC1CCOC2(CCN(S(=O)(=O)c3ccccc3)CC2)C1 (stereo not given) | n
COCCOCC(=O)N1CC2CC(C1)[C@H]1CCCC(=O)N1C2 (stereo not given in full) | n
O=C(Cc1ccsc1)N1CCCCCC1c1nnc(-c2ccccc2)o1 (stereo not given) | n
CCOCCc1nn2c(=O)cc(COC(=O)c3cccs3)nc2s1 | n
O=C(c1ccc(-c2ccco2)cc1)N1CCOc2ccc(CN3CCN(c4ccccn4)CC3)cc2C1 | 28µM
COc1ccc2[nH]c3c(c2c1)CCNC31CCN(Cc2ccc(C)o2)CC1 | 20µM
COc1cc(F)ccc1C1=NN(C(C)=O)C(c2ccc3nccnc3c2)C1 (stereo not given) | n
CC1(CCCCc2ccccc2)COc2ccc(C(=O)NCc3cccnc3)cc2N1 (stereo not given) | 28µM
CN(C)c1ncc2c(n1)C(C)(C(=O)NCCOc1ccccc1)CCC2 (stereo not given) | 32µM
COCCN1Cc2ccc(Nc3ccc(OC)cc3)nc2C(C)(C(=O)NC2COC2)C1 (stereo not given) | n
O=C(O)c1ccc(/C=N/Nc2ccc(S(=O)(=O)N3CCCC3)cc2[N+](=O)[O-])cc1 | n
C=C(C)CN(C)C(=O)c1coc(COc2ccc3c(c2)OCO3)n1 | n
COc1ccc(OCc2ccc(C#N)cc2)c(C(C)=O)c1 | n
Cc1cccc(NC(=O)Cn2c(=O)n(-c3ccc(CC(=O)NC4CC4)cc3)c(=O)c3ccccc32)c1 | n
Cc1ccc(CNC(=O)C2CCN(S(=O)(=O)c3cccc4nonc34)CC2)cc1 | n
CCC1CCCCN1CCCNC(=O)CCc1cc2cc(OC)ccc2[nH]c1=O (stereo not given) | 32µM
Cc1ccc(NC(=O)Nc2cccc(-c3ccc(N4CCOCC4)nn3)c2)cc1F | n
CN(Cc1ccsc1)C(=O)c1ccc(C(=O)c2ccccc2)cc1 | n
CCOC(=O)c1sc2ncn(CC(=O)Nc3ccc(C)cc3Br)c(=O)c2c1C | n
Cn1cc(-c2ccccc2F)c2nc(COc3ccccc3)cn2c1=O | n
SMILES | KDM5B inhibitor
O=C(Nc1ccccc1)c1nc2c(o1)CCN(CC1CC1)CC2 | n
O=C(NCc1nnc2ccc(-c3ccccc3)nn12)c1cc(Cl)ccc1F | 25µM
CCc1ccc(NC(=O)N2CCC(CN3CCc4ccccc4C3)CC2)cc1 | n
C=CCNC(=O)C(=O)Nc1ccc(Cl)c(C(F)(F)F)c1 | n
CCOc1cc(=O)n2c(c1C(=O)NC1CCc3ccccc31)CCCCC2 (stereo not given) | n
CCOC(=O)Cc1csc(NC(=O)Cc2ccc(Cl)cc2)n1 | n
O=C(Cc1c[nH]c2ncc(-c3ccccc3)cc12)Nc1ccc(Cl)cc1 | n
O=C(Cc1ccccc1)Nc1sc2c(c1C(=O)Nc1ccccc1Cl)CCCC2 | n
CN(C)c1ccc(-c2nc(C3CCOC3)no2)cc1 (stereo not given) | n
Cc1oc(-c2ccccc2)nc1CC(=O)NCCc1cccc(F)c1 | n
O=C(c1cccc(F)c1)N1CCCC(n2cc(-c3nc(C4CC4)no3)nn2)C1 (stereo not given) | n
Cn1cccc1C(=O)N1CCC(Nc2cccnc2)C1 (stereo not given) | n
CNC(=O)[C@@H]1CN(C(=O)Cn2cc(C)cn2)C[C@H]1COC | n
O=C(c1noc2c1CCCC2)N1CCOc2ccc(CN3CCN(c4ccccn4)CC3)cc2C1 | n
Cc1ncoc1C(=O)NCC1Cn2cccc2C(=O)N1C (stereo not given) | n
COc1ccc2[nH]c3c(c2c1)CCNC31CCN(C(=O)c2ccncc2)CC1 | n
COc1ccc(C(=O)N2CCC(Cc3nc(C4CC4)n[nH]3)CC2)cn1 | n
Cc1cc(C(=O)N2CCCC(c3nc(C4CCOCC4)no3)C2)nn1C (stereo not given) | n
O=CN1CCN(C(=O)Cn2ccc3cc(OCc4ccccc4)ccc32)CC1 | n
Cc1noc(-c2ccn3c(CNC(=O)c4cccc(F)c4)nnc3c2)n1 | 28µM
COC(=O)C[C@@H]1CCN(C(=O)COc2ccccc2)C[C@@H]1CC1=NCCc2cc(OC)c(OC)cc21 | 25µM
Cc1nn2c(c1-c1ccccc1Oc1ccccc1)N(C(=O)Cc1ccccc1)CCC2 | n
O=C(NCCCc1ccccc1)C1(CCO)CCN(c2ncccn2)C1 (stereo not given) | 25µM

Screening data from PubChem.
